TDP1 cell noCPT – qHTS for Inhibitors of human tyrosyl-DNA phosphodiesterase 1 (TDP1): qHTS in cells in absence of CPT. DT40 Tdp1-/- hTDP1 cells, no CPT, ATP luminescence, 48 h. Potency, µM (series often up to 46.2 µM), without a hit: at the highest dose activity change, negative = growth inhibition, usual class: inhibitors. hit rate 15% among 420,000. AID 686978, 2013; note: potency is the fitted concentration of half-maximal effect; % is set by controls: 0 for no effect and ±100 for the full control effect; nearly all actives have a fitted effect of over 55% in size
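Growth of hTDP1-complemented DT40 Tdp1-knockout cells is measured by ATP luminescence after at least 48 hr compound exposure at 37 °C, with DMSO substituting for the 20 nM CPT used in the parallel screen.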
TGFb inhibitor – blocks TGF-b signaling | HepG2 CAGA-GFP TGF-b/SMAD3 reporter, GFP fluorescence, 18 h; TGF-beta stimulated, 500 pg/mL final | Potency, µM (top dose mostly 46.1 µM), for inactives: at the top dose activity, negative = inhibition, most hits filed as inhibitors | hit rate 1.2% among 410,000; note: potency is the fitted concentration of half-maximal effect; % is set by controls: 0 for no effect and ±100 for the full control effect; nearly all actives have a fitted effect of over 65% in size
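Using HEPG2 CAGA-GFP reporter cells at 1000 cells/well, we pinned test compounds, stimulated with recombinant TGF-beta (500 pg/mL final) and measured total well GFP after 18 h.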
TDP1 cell CPT – growth inhibition of DT40 Tdp1-/-;hTDP1 cells with camptothecin (screen for TDP1 inhibitors). chicken DT40 Tdp1-/-;hTDP1 cells + 20 nM CPT, ATP luminescence, 48 h. hit rate 12% among 420,000. Potency, µM (series often up to 46.2 µM), for the others: at the highest dose activity change, negative = growth inhibition, actives largely listed as inhibitors; note: potency is the fitted concentration of half-maximal effect; % is set by controls: 0 for no effect and ±100 for the full control effect; nearly all actives have a fitted effect of over 55% in size
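Chicken DT40 Tdp1-/- cells complemented with human TDP1, 400 cells/well, exposed to compounds plus 20 nM camptothecin for at least 48 h at 37 C; viability read as ATP content by CellTiter-Glo luminescence.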
IL1B secr inh – inflammasome signaling inhibition, IL-1 beta readout. activity change, % at 57.5 µM. hit rate 4.7% among 360,000. THP-1 LPS/ATP IL-1B secretion, AlphaLISA, 16 h; active compounds read low. AID 743279; in the data active = activity change below about -50%; inconclusive = mostly about -30% to -49%; note: % is set by controls: 0 for no effect and ±100 for the full control effect
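THP-1 cells pretreated 1 hr with compounds (up to 57.5 uM final), then stimulated with LPS (250 ng/mL final) plus ATP (1.25 mM final); secreted IL-1B measured by AlphaLISA after 16 hr, decreased signal indicating inhibition.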
S-ASM inh – inhibitors of human secretory acid sphingomyelinase | P17405 | Potency, µM (series often up to 57.5 µM), for inactives: top-dose activity change, negative = inhibition, most hits filed as inhibitors | hit rate 0.006% among 340,000 | placental ASM, HMU-PC fluorogenic substrate, 60 min | AID 504937; note: potency is the fitted concentration of half-maximal effect
Target sequence (P17405 47-631 limits assumed): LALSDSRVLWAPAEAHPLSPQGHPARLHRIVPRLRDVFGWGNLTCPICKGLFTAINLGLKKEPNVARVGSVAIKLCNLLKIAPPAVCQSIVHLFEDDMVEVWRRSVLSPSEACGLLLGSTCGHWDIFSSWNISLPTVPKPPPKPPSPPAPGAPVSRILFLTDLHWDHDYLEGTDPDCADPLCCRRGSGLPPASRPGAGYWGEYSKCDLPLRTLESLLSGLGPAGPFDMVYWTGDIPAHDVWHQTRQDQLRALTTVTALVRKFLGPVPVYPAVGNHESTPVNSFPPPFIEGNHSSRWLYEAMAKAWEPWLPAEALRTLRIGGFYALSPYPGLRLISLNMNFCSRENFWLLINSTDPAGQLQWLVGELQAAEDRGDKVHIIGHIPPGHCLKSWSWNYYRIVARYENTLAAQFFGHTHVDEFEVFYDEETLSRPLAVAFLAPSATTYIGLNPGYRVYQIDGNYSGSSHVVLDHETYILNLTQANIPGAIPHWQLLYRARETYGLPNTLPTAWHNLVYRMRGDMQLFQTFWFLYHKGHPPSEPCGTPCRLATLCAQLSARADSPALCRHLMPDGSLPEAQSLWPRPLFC
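Steps: dispense placental human ASM, pin compound, wait 10 min at room temperature, add HMU-PC0 substrate at 9 uM final, incubate 60 min at 37 °C, add stop solution raising pH to 10, read fluorescence.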
HepG2 viability – kills HepG2 cells in TGF-b inhibitor counter-screen | HepG2 CAGA-GFP viability, ATP luminescence, 18 h | Potency, µM (series often up to 46.1 µM), inactives show top-dose activity change, negative = cytotoxicity, most hits filed as cytotoxic | hit rate 0.76% among 410,000 | AID 588856; note: potency is the fitted concentration of half-maximal effect
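HepG2 CAGA-GFP cells (1000/well, DMEM with 1% FBS) received compound, then TGF-beta at 500 pg/mL final, and were incubated 18 hours at 37 degrees C. Viability was read by CellTiter-Glo luminescence. Media-only wells were set as complete cell-killing and DMSO as no toxicity.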
Active calls of the source: *; ? = inconclusive; nt = no result given; ! = not active in a repeat. In the library only some 19% were active in any assay of this set; here they are far more common. Unless noted, calls come from the whole dose curve; as a rule, active = well fitted curve in the direction sought with a large enough effect; inconclusive = small, poorly fitted or top-dose-only effect, or another doubt; inactive = no such curve, though single readings can be large; an effect the other way counts as inactive or inconclusive.

SMILES	TDP1 cell noCPT	TGFb inhibitor	TDP1 cell CPT	IL1B secr inh	S-ASM inh	HepG2 viability
CCN(CC)CCNC(=O)c1ccc(NC(=O)Cc2cccc3ccccc23)cc1	-25%	-21%	-4%	-15	0%	-16%
Cc1ccc(C2c3[nH]c4ccccc4c3CCN2C(=O)Nc2ccc(C)c(C)c2)cc1 (stereo unspecified)	?	23%	?	nt	nt	-16%
CC1(c2ccc(Cl)cc2)NC(=O)N(CC(=O)NC2CCCCC2)C1=O (stereo unspecified)	?	0%	-12%	6	0%	-9%
COc1ccc(NC(=O)CN(C)C(=O)c2ccccc2CCc2ccccc2)cc1	-25%	-14%	-21%	-52*	-4%	-17%
Cn1c(/C(C#N)=C/c2ccc(C(F)(F)F)cc2)nc2ccccc21	13µM*	nt	21µM*	nt	nt	-22%
COc1cc(OC)cc(C(=O)N/N=C/c2ccc(OC)c(COc3ccc4ccccc4c3)c2)c1	6.5µM*	-28%	4.1µM*	39	-7%	-3%
COc1ccc(/C=C/C(=O)c2ccoc2)cc1	?	?	?	?	32%	-33%
CN(C)c1cccc2c1C(=O)c1ccccc1C2=O	?	-23%	-30%	?	-6%	-18%
COc1ccc(C=C(C(=O)c2ccccc2)c2ccccc2)cc1	?	-3%	?	6	nt	-7%
Cc1nn(-c2ccccc2)c(C)c1/C=N/NC(=O)CSc1nnc(SCc2ccc(Cl)cc2)s1	15µM*	10%	?	-5	-13%	-1%
N#Cc1cccc(Nc2ncnc3c2cnn3-c2cccc(Cl)c2)c1	23µM*	0%	?	nt	nt	5%
CC1=NN(C(N)=S)C(=O)C1N=Nc1c(C)cc(C)cc1C (stereo unspecified)	0.58µM*	-16%	0.52µM*	12	-4%	-1%
COc1ccc(NC(=O)c2ccc(NC(=O)c3cccs3)cc2)cc1	-11%	-2%	-20%	-8	-1%	-17%
CCN1C(=O)[C@H]2[C@H]3CN=C(SCC(=O)c4ccccc4)N3[C@@](CC)(C(=O)OC)[C@H]2C1=O	-11%	-9%	?	-19	2%	-22%
Cn1nnnc1SCCCNCc1ccccc1OCc1ccc(Cl)cc1	23µM*	?	18µM*	nt	nt	-28%
O=S(=O)(NCCSc1nc2ccccc2o1)c1ccccc1	16µM*	0%	16µM*	0	3%	-3%
Cc1cc(C)nc(N2CCC(C(=O)Nc3cccc(C(F)(F)F)c3)CC2)n1	23µM*	0%	?	2	-5%	-35%
COc1ccc(NC(=O)C#Cc2ccccc2)cc1OC	?	-28%	6.5µM*	-71*	-2%	2%
CCc1ccc(CNC(=O)c2ccc3c(c2)c(C)c(C)n3Cc2ccccc2)cc1	?	-4%	18µM*	nt	nt	-31%
O=C(CSc1ccc(Cl)cc1)c1ccco1	23µM*	-18%	16µM*	-28	-9%	-20%
COC(=O)c1sccc1NC(=O)Cc1ccc(OC)c(OC)c1	-5%	14%	-24%	23	1%	-16%
COC(=O)c1cccc(Nc2c(-c3cc(Br)ccc3O)nc3nc[nH]n23)c1	?	-14%	?	nt	nt	-7%
Cc1ccc(NC(=O)CC2S/C(=N/N=C3/NC(=O)CS3)NC2=O)cc1 (stereo unspecified)	-1%	10%	-11%	-4	3%	-3%
O=C(/C=C/c1ccco1)NC(=S)Nc1ccc(O)c(-c2nc3ccccc3s2)c1	21µM*	-18%	18µM*	26	3%	-31%
COC(=O)[C@]12CCCCC=C1N(CCC1=CCCCC1)C(=O)[C@H](CC(=O)NCc1ccc(C)o1)C2	?	nt	?	-14	nt	nt
SMILES	TDP1 cell noCPT	TGFb inhibitor	TDP1 cell CPT	IL1B secr inh	S-ASM inh	HepG2 viability
CCOc1ccccc1CNC(=O)C1CCN(S(=O)(=O)c2c(C)noc2/C=C/c2ccc(C)cc2)CC1	-28%	?	?	nt	nt	-16%
CCN1CCN(c2ccc(S(=O)(=O)N3CCCCC3)cc2NC(=O)COc2ccc(Cl)c(C)c2)CC1	13µM*	0%	16µM*	-12	0%	6%
Cc1ccc(-c2cc(C(F)(F)F)nc(SCC(=O)c3cccc([N+](=O)[O-])c3)n2)cc1	?	0%	?	-53*	2%	-18%
COc1ccc(-c2nc(S(=O)(=O)c3ccc(C)cc3)c(N3CCCC3)o2)cc1	-25%	-5%	-19%	19	6%	3%
O=C(c1cccs1)N1CCN(S(=O)(=O)c2ccccc2)CC1	1%	-2%	-15%	15	2%	-23%
CC1CCCN(c2ccc(C(=O)Nc3ccc4c(c3)OCO4)cc2[N+](=O)[O-])C1 (stereo unspecified)	21µM*	0%	?	-66*	-12%	-2%
COc1ccc(CNC(=O)C2(C)Cc3c(-c4ccc5c(c4)OCO5)ccnc3O2)cc1OC (stereo unspecified)	16µM*	13%	?	24	nt	-3%
COc1ccccc1C(=O)NC(=O)COC(=O)C1CC2CCCC(C1)C2=O (stereo unspecified)	-9%	8%	-13%	-7	180%	5%
CCc1c(C)sc(NC(=O)c2cc(-c3ccc(OC)cc3)on2)c1C#N	-3%	-2%	0%	nt	nt	0%
Cn1c(CCCNC(=O)c2ccccc2)nc2ccccc21	-26%	-23%	-21%	17	-4%	-22%
COc1cc(CC(=O)Nc2ccc3nc(SC)sc3c2)cc(OC)c1OC	21µM*	-16%	?	77	-7%	-10%
C[N+]1(Cc2ccccc2)CCC(C(=O)OCC2CCCC2)CC1 (stereo unspecified)	21µM*	nt	?	nt	nt	nt
Cc1nc(Nc2cccc(Cl)c2)c2oc3ccccc3c2n1	21µM*	?	16µM*	-72*	-15%	-35%
Cc1ccc(NC(=O)CN(C)CC(=O)N(C)Cc2ccccc2)cc1	?	-2%	?	-6	5%	-9%
CC(C)CCn1c(=O)c2sccc2n2c(CCCC(=O)N3CCC(N4CCCCC4)CC3)nnc12	-22%	-1%	-1%	-5	-10%	-15%
CN(C)S(=O)(=O)c1cccc(NC(=O)c2ccc(S(=O)(=O)N3CCCC3)cc2)c1	?	15%	?	-13	-1%	21%

Screens from PubChem BioAssay.
